This passage reports growth inhibition results from PubChem BioAssay (NCI).

SMILES strings stand for the structures. The panel holds about 79,000 compounds, 15% with a hit somewhere; the sample as a whole holds those more often. Calls of active or inactive are those of the source. Cut-off read from the data, not from the text of the source: active = growth inhibition above about 70%; inactive = the rest.

The first assay in a line: NCI Yeast Anticancer Drug Screen. Data for the rad50 strain (AID 155).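 Note: 0% = growth of vehicle-only cultures of the same strain.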 The following applies: S. cerevisiae rad50 strain growth inhibition; at 50.0 µM; hits give high values. In short, it runs like this: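 Yeast carrying a defined DNA repair defect were exposed to test compounds, and growth was compared with vehicle-treated controls to give percent inhibition.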
For the molecule `CNS(=O)(=O)c1ccccc1C=C(c1ccccc1)c1ccccc1`, the growth inhibition is 93.1% (active).
For `CC(C)c1cc(C(C)C)c(Cl)c(Cl)c1O` (tested in a mixture with another compound), the growth inhibition is 99.3% (active).
Turning to `Nc1cccc2cccnc12`, the growth inhibition was 89.3% (active).
Consider `C[n+]1c(/C=C/c2ccc(N3CCCC3)cc2)sc2ccccc21`, for which the growth inhibition was 98.6% (active).
Still for that read-out and setting: to `Nc1cn(C2OC(CC(c3ccccc3)(c3ccccc3)c3ccccc3)C(O)C2O)c(=O)[nH]c1=O` (stereo not drawn) belongs 39% (inactive).
On the same count and under the same terms, to `c1ccc(Cn2nnc(-c3ccccc3)c2-c2ccccc2)cc1` belongs 90.6% (active).
`CCCCCC(CCCCC)OC(=O)CCN(CCCCC)CCCCC`: the growth inhibition is 74% (active).
Regarding `C=CCC1(OC(C)=O)CC2C(=O)C(=O)C(C1)N2OC(=O)c1ccccc1` (stereo not drawn), the growth inhibition is 99% (active).
The same measure, in the same setting: the same measure for `C=CS(=O)(=O)c1ccc([N+](=O)[O-])cc1`: 99.7% (active); for `Cc1ccc(S(=O)(=O)Oc2ccc(C(C)(C)C)cc2Cl)cc1`: -5.5% (inactive).
Still for that read-out and setting: to `O=C(CCl)N1CCN(C(c2ccccc2)c2ccccc2)CC1` belongs 95% (active).
For `Oc1ccc2ccccc2c1.[Cu+2]`, the growth inhibition was 98% (active).
The same measure, in the same setting: the same measure for `NS(=O)(=O)c1ccc(NC(=O)Cc2nc3ccccc3s2)cc1`: 91% (active); for `O=C(COc1ccc(Cl)cc1)OCCO`: 4.9% (inactive).
Regarding `NC(=Nc1ccccc1)SCc1ccc([N+](=O)[O-])cc1`, the growth inhibition was 30.2% (inactive).
Still for that read-out and setting: the same measure for `N[C@@H]1CCCC[C@@H]1N.O=C([O-])CN(CP(=O)([O-])[O-])CP(=O)([O-])[O-].[Pt+2]`: 99.5% (active); for `C/C=C(\C)CC/C=C/CO[Si](C)(C)C(C)(C)C`: -4.15% (inactive).
On the same count and under the same terms, the same measure for `CCOC(=O)c1cnc2cc3cccccc3n2c1=O`: 71.7% (active).
Still for that read-out and setting: the same measure for `C(=N\NC1=NCCN1)/c1ccc(-c2cn3cc(/C=N/NC4=NCCN4)ccc3n2)cc1`: 99.1% (active); for `CC(CN(C)C)C(/C=C/c1ccc(F)cc1)=N\Nc1ccccc1` (stereo not drawn): 30.1% (inactive); for `O=C1C(Sc2ccc3ccccc3c2)=C(Sc2ccc3ccccc3c2)C(=O)c2ccccc21`: 94.2% (active).
For `CC(O)c1cccnc1` (stereo not drawn), the growth inhibition is 65.5% (inactive).
`Cc1cccc2nc3nc(Cl)c(Cl)nc3n12`: the growth inhibition is 75.7% (active).
As for `CSc1cc2c(cc1N)Cc1cc(F)ccc1-2`, the growth inhibition was 98.3% (active).
On the same count and under the same terms, the same measure for `CC(C)C1=CC23CCC4C(C)(C(=O)O)CCCC4(C)C2CC1c1c(O)ccc(O)c13` (stereo not drawn): 99.3% (active); for `C=CCNC(=S)N/N=C(\CCC)c1ccccn1`: 99.3% (active); for `C#CC(C)(C)OC(C)=O`: 69.9% (inactive).
As to `Cc1cc(N2C(=O)CSC2=S)c([N+](=O)[O-])cc1C`, the growth inhibition was 99.2% (active).
With `Cc1[nH]c(=O)[nH]c(=O)c1CN(C)Cc1cc(Cl)cc(Cl)c1O`, the growth inhibition was 53.1% (inactive).
Still for that read-out and setting: to `CCCCC(CC)C(O)C(=O)O` (stereo not drawn) belongs 46.8% (inactive); to `CCOCCOc1ccc(OCCOCC)cc1`, -1.9% (inactive); to `O=C(O)c1ccc(C(=O)c2ccccc2C(=O)O)cc1`, 99.3% (active).
Still for that read-out and setting: to `CCCCCCCCCCCCCCNC(=O)CCC(NC(=O)c1ccc(N(C)Cc2cnc3nc(N)nc(N)c3n2)cc1)C(=O)NCCCCCCCCCCCCCC` (stereo not drawn) belongs 64.9% (inactive).
On the same count and under the same terms, to `C=C1C(=O)C23OC2C1CCC(=O)C1(C)CC[C@H](OC(C)=O)C(C)(C)[C@H]1CC3O` (stereo partly drawn) belongs 99.2% (active); to `CCCCCCCCCCC(NC(C)=O)(C(=O)OCC)C(=O)OCC`, 97.5% (active).
Take `ClC(Cl)(Cl)/C=C/c1cnc2ccccc2n1`: the growth inhibition is 15.6% (inactive).
For the molecule `CCc1nc(N)nc(N)c1-c1ccc(N(C)Cc2ccccc2)c([N+](=O)[O-])c1`, the growth inhibition is 8.55% (inactive).
On to `O=C(COC(=O)C(c1ccccc1)c1ccccc1)c1ccc(Br)cc1`, for which the growth inhibition is 45.9% (inactive).
On the same count and under the same terms, the same measure for `OCCN1COc2cc3c(cc2C1)OCN(CCO)C3`: 17.4% (inactive).

The nature of another assay: NCI Yeast Anticancer Drug Screen. Data for the mec2-1 strain (AID 157). The note with it: S. cerevisiae mec2-1 strain, at 5.0 µM (retest, dose inferred, filed as 0.5), hits give high values. The method in brief: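 Mutant yeast (mec2-1) grown with compound; growth inhibition relative to vehicle control reported.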
With `CNS(=O)(=O)c1ccccc1C=C(c1ccccc1)c1ccccc1`, the growth inhibition was -12% (inactive).
Same read-out and setting: to `CC(C)c1cc(C(C)C)c(Cl)c(Cl)c1O` (tested in a mixture with another compound) belongs 3% (inactive).
The same measure, in the same setting: the same measure for `Nc1cccc2cccnc12`: 8% (inactive); for `C[n+]1c(/C=C/c2ccc(N3CCCC3)cc2)sc2ccccc21`: 37% (inactive).
`Nc1cn(C2OC(CC(c3ccccc3)(c3ccccc3)c3ccccc3)C(O)C2O)c(=O)[nH]c1=O` (stereo not drawn): the growth inhibition was 97% (active).
As for `c1ccc(Cn2nnc(-c3ccccc3)c2-c2ccccc2)cc1`, the growth inhibition is -12% (inactive).
Same read-out and setting: to `CCCCCC(CCCCC)OC(=O)CCN(CCCCC)CCCCC` belongs 6% (inactive); to `C=CCC1(OC(C)=O)CC2C(=O)C(=O)C(C1)N2OC(=O)c1ccccc1` (stereo not drawn), 13% (inactive); to `C=CS(=O)(=O)c1ccc([N+](=O)[O-])cc1`, -7% (inactive).
Same read-out and setting: to `Cc1ccc(S(=O)(=O)Oc2ccc(C(C)(C)C)cc2Cl)cc1` belongs -22% (inactive).
The same measure, in the same setting: the same measure for `O=C(CCl)N1CCN(C(c2ccccc2)c2ccccc2)CC1`: 12% (inactive); for `Oc1ccc2ccccc2c1.[Cu+2]`: -1% (inactive); for `NS(=O)(=O)c1ccc(NC(=O)Cc2nc3ccccc3s2)cc1`: 40% (inactive).
Take `O=C(COc1ccc(Cl)cc1)OCCO`: the growth inhibition was -4% (inactive).
Still for that read-out and setting: the same measure for `NC(=Nc1ccccc1)SCc1ccc([N+](=O)[O-])cc1`: 51% (inactive); for `N[C@@H]1CCCC[C@@H]1N.O=C([O-])CN(CP(=O)([O-])[O-])CP(=O)([O-])[O-].[Pt+2]`: 6% (inactive); for `C/C=C(\C)CC/C=C/CO[Si](C)(C)C(C)(C)C`: -2% (inactive).
Still for that read-out and setting: to `CCOC(=O)c1cnc2cc3cccccc3n2c1=O` belongs -1% (inactive); to `C(=N\NC1=NCCN1)/c1ccc(-c2cn3cc(/C=N/NC4=NCCN4)ccc3n2)cc1`, 100% (active).
`CC(CN(C)C)C(/C=C/c1ccc(F)cc1)=N\Nc1ccccc1` (stereo not drawn): the growth inhibition is -11% (inactive).
Still for that read-out and setting: to `O=C1C(Sc2ccc3ccccc3c2)=C(Sc2ccc3ccccc3c2)C(=O)c2ccccc21` belongs 21% (inactive); to `CC(O)c1cccnc1` (stereo not drawn), 10% (inactive); to `Cc1cccc2nc3nc(Cl)c(Cl)nc3n12`, 17% (inactive).
As for `CSc1cc2c(cc1N)Cc1cc(F)ccc1-2`, the growth inhibition is -1% (inactive).
The same measure, in the same setting: to `CC(C)C1=CC23CCC4C(C)(C(=O)O)CCCC4(C)C2CC1c1c(O)ccc(O)c13` (stereo not drawn) belongs 75% (active); to `C=CCNC(=S)N/N=C(\CCC)c1ccccn1`, 99% (active); to `C#CC(C)(C)OC(C)=O`, 0% (inactive).
The same measure, in the same setting: to `Cc1cc(N2C(=O)CSC2=S)c([N+](=O)[O-])cc1C` belongs 17% (inactive); to `Cc1[nH]c(=O)[nH]c(=O)c1CN(C)Cc1cc(Cl)cc(Cl)c1O`, -8% (inactive); to `CCCCC(CC)C(O)C(=O)O` (stereo not drawn), -1% (inactive).
Regarding `CCOCCOc1ccc(OCCOCC)cc1`, the growth inhibition was -8% (inactive).
Still for that read-out and setting: to `O=C(O)c1ccc(C(=O)c2ccccc2C(=O)O)cc1` belongs -5% (inactive); to `CCCCCCCCCCCCCCNC(=O)CCC(NC(=O)c1ccc(N(C)Cc2cnc3nc(N)nc(N)c3n2)cc1)C(=O)NCCCCCCCCCCCCCC` (stereo not drawn), 22% (inactive); to `C=C1C(=O)C23OC2C1CCC(=O)C1(C)CC[C@H](OC(C)=O)C(C)(C)[C@H]1CC3O` (stereo partly drawn), 92% (active).
On the same count and under the same terms, to `CCCCCCCCCCC(NC(C)=O)(C(=O)OCC)C(=O)OCC` belongs -3% (inactive); to `ClC(Cl)(Cl)/C=C/c1cnc2ccccc2n1`, 1% (inactive).
With `CCc1nc(N)nc(N)c1-c1ccc(N(C)Cc2ccccc2)c([N+](=O)[O-])c1`, the growth inhibition was 7% (inactive).
The same measure, in the same setting: to `O=C(COC(=O)C(c1ccccc1)c1ccccc1)c1ccc(Br)cc1` belongs -1% (inactive); to `OCCN1COc2cc3c(cc2C1)OCN(CCO)C3`, -4% (inactive).
